Data on 9 molecules can be found in PubChem BioAssay (Tox21).

Assay [1] can be described thus: qHTS assay to identify small molecule agonists of the vitamin D receptor (VDR) signaling pathway - cell viability counter screen (AID 743224). Also: nearly all actives have a fitted effect of over 50% in size. Also: potency is read from the fitted curve at half-maximal effect. The method, boiled down:
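Counter screen run in the same wells as the VDR-bla reporter assay: CellTiter-Glo luminescence, 30 min at room temperature, after 16 h compound treatment at 37C of cells pre-plated for 4 h.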

A short description of assay [2]: qHTS assay to identify small molecule antagonists of the vitamin D receptor (VDR) signaling pathway - cell viability counter screen (AID 743225). Also: nearly all actives have a fitted effect of over 50% in size. Also: potency is read from the fitted curve at half-maximal effect. The method, boiled down: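 Cytotoxicity toward the VDR-bla HEK 293T line was scored by ATP-based CellTiter-Glo luminescence, read in the wells already used for the beta-lactamase readout after 16 h compound treatment under 3 nM 1-alpha,25-dihydroxyvitamin D3 stimulation.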

The nature of assay [3]: qHTS assay to identify small molecule agonists of the NFkB signaling pathway - cell viability counter screen (AID 1159515; calls by dose curve; also: series mostly up to about 61 µM; nearly all actives have a fitted effect of over 55% in size). The method, boiled down: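 Read by CellTiter-Glo luminescence (30 min, room temperature) in the wells also used for the beta-lactamase FRET read. ME-180 NFkB-bla cells at 2,000 per well were plated overnight, then exposed to compound for 5 hr at 37 C.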

Assay [4] can be described thus: qHTS assay to identify small molecule agonists of the endoplasmic reticulum stress response signaling pathway (AID 1159516; active = well fitted activation curve with a large enough effect in the signal ratio in the repeat runs, not every such curve was filed as active; the % refers to the signal ratio). The method, boiled down: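 Ratiometric FRET readout (405 nm excitation; 460 and 530 nm emission) of a beta-lactamase gene driven by the ER stress response element, after 2 hr substrate loading. HeLa ESRE-bla cells were seeded overnight and treated with compounds for only 5 hr at 37 C.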

Assay [5] in a line: qHTS assay to identify small molecule agonists of the endoplasmic reticulum stress response signaling pathway - cell viability counter screen (AID 1159517; calls by dose curve; also: series mostly up to about 61 µM; nearly all actives have a fitted effect of over 50% in size). The method in brief:
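Cytotoxicity of test compounds toward ESRE-bla HeLa cells was assessed after 5 hr exposure. The luminescent CellTiter-Glo signal was measured 30 min after reagent addition.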

The nature of assay [6]: qHTS assay to identify small molecule antagonists of the retinoid-related orphan receptor gamma (ROR-gamma) signaling pathway - cell viability counter screen (AID 1159520). Also: nearly all actives have a fitted effect of over 50% in size. Also: potency is read from the fitted curve at half-maximal effect. The method, boiled down:
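Tet-on ROR gamma CHO cells (1,000/well) were plated 4 hr, given compounds in DMSO for 2 hr at 37 C, then induced with 1 uM final doxycycline for 16 hr. Viability was read as ATP by CellTiter-Glo luminescence after 30 min.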
A general note: qHTS replaces the single test concentration by a dilution series.

Assay [7] concerns the target Nuclear receptor ROR-gamma (Homo sapiens) (UniProt P51449). Briefly: qHTS assay to identify small molecule antagonists of the retinoid-related orphan receptor gamma (ROR-gamma) signaling pathway (AID 1159521; also: nearly all actives have a fitted effect of over 50% in size; also: potency is read from the fitted curve at half-maximal effect). The method, boiled down: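 Readout: ONE-Glo luciferase luminescence, 30 min at room temperature. System: Tet-on RORγ CHO, RORE-LUC. Sequence: compound 2 h, doxycycline 1 uM final, 16 h at 37 C.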

The nature of assay [8]: qHTS assay to identify small molecule agonists of the AP-1 signaling pathway - cell viability counter screen (AID 1159525; calls by dose curve; also: nearly all actives have a fitted effect of over 55% in size; also: potency is read from the fitted curve at half-maximal effect). The method in brief: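 Each titration point was normalised to DMSO and tetra n-octyl ammonium bromide controls. The read was Cell Titer Glo luminescence after 30 min at RT, following 5 h compound exposure of ME-180 AP-1-bla cells at 37 °C.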
A short description of assay [9]: qHTS assay to identify small molecule agonists of the AP-1 signaling pathway (AID 1159526; calls by dose curve).
Assay [10] addresses Retinoic acid receptor RXR-alpha (Homo sapiens) (UniProt P19793). Briefly: qHTS assay to identify small molecule agonists of the RXR signaling pathway (AID 1159527; calls by dose curve; also: nearly all actives have a fitted effect of over 35% in size; also: potency is read from the fitted curve at half-maximal effect). The method in brief:
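Reporter activation is measured as beta-lactamase activity via FRET substrate cleavage (emission 460/530 nm) in HEK 293T cells expressing an RXR-alpha-driven bla construct, following 16 hr compound exposure at 37 C.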

A short description of assay [11]: qHTS assay to identify small molecule agonists of the RXR signaling pathway - cell viability counter screen (AID 1159529). Also: nearly all actives have a fitted effect of over 50% in size. Also: potency is read from the fitted curve at half-maximal effect. The method in brief: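 Tox21 10K compounds were tested for cytotoxicity against GeneBLAzer RXR-alpha HEK 293T cells grown in 2% charcoal-stripped FBS. Exposure lasted 16 hr at 37 C, 5% CO2; viability read by CellTiter-Glo luminescence.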
The nature of assay [12]: qHTS assay to identify small molecule antagonists of the retinoid acid receptor (RAR) signaling pathway - cell viability counter screen (AID 1159551). Also: nearly all actives have a fitted effect of over 35% in size. Also: potency is read from the fitted curve at half-maximal effect. The method in brief: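 Cytotoxicity counter screen: ATP content quantified by CellTiter-Glo luminescence in C3RL4 cells treated 6 hr at 37 C with compound and retinol (1 uM final). Cells plated at 1,000/well and cultured overnight before dosing.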

Assay [13] in a line: qHTS assay to identify small molecule antagonists of the retinoic acid receptor (RAR) signaling pathway (AID 1159552; also: nearly all actives have a fitted effect of over 50% in size). The method, boiled down: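 Overnight-plated C3RL4 reporter cells get compound, then retinol to 1 uM final; plates sit 6 hr at 37 C, 5% CO2. A luciferase reagent is added and light output recorded after 30 min at room temperature.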
Assay [14] in a line: qHTS assay to identify small molecule agonists of the retinoic acid receptor (RAR) signaling pathway (AID 1159553). The method in brief:
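Luminescence was measured 30 min after luciferase reagent addition at room temperature. Before that, C3RL4 reporter cells (1,000 per well, plated overnight) were treated with compound for 6 hr at 37 C and 5% CO2.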

Assay [15] in a line: qHTS assay to identify small molecule antagonists of the estrogen related receptor (ERR) signaling pathway - cell viability counter screen (AID 1224818).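 Also: series mostly up to about 46 µM; viability measured after 17.5 h of compound exposure.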 The method in brief:
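Cytotoxicity counter screen: fluorescence from CellTiter-Fluor, added after 17.5 h compound exposure at 37 C and read 30 min later. ERR cell line seeded at 2,000 cells/well, preincubated 6 h before dosing.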

Assay [16] can be described thus: qHTS assay to identify small molecule antagonists of the estrogen related receptor signaling pathway with the pleiotropic PPARgamma coactivator (PGC) cell viability counter screen (AID 1224822; also: series mostly up to about 46 µM). The method, boiled down: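 Viability counter-screen read by fluorescence intensity after 30 min with CellTiter-Fluor at 37 C; PGC/ERR reporter cells were exposed to compounds for 17.5 h at 37 C following a 6 h preincubation.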

Where “and” joins values, the source holds several entries; their conditions need not be identical. Equal entries are not always repeated. Inconclusive results are not listed. The source holds several records for some structures; these can differ, active in one and inactive in another. Calls of active or inactive are those of the source. Unless noted, calls follow the shape of the dose curve; as a rule, active = well fitted curve in the direction sought with a large enough effect in the repeat runs; inconclusive = weak or mixed curves; inactive = no such curve, though single readings can be large; an effect the other way counts as inactive or inconclusive.

Chain of Retinoic acid receptor RXR-alpha (Homo sapiens) (P19793 whole entry, looked up): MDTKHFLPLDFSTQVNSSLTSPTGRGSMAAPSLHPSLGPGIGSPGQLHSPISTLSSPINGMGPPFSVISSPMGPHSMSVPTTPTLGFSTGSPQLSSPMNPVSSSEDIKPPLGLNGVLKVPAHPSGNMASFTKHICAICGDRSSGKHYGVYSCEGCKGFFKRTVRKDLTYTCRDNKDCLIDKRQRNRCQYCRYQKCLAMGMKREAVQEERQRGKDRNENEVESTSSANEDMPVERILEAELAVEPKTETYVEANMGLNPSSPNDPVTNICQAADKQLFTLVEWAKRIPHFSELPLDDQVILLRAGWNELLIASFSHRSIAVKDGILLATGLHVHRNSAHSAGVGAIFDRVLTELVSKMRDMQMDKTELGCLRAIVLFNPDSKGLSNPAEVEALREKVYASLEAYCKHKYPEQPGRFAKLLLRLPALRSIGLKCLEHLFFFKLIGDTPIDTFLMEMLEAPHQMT

For `CC(=O)CCC(=O)O`, the Potency entry in assay [1], in [2], in [3], in assay [4], in assay [5] and in assay [6] was “inactive” in each case. Further, the Potency result in [7], in [8], in assay [9], in assay [10], in assay [11] and in assay [12] was “inactive” throughout.

With `CCCCC1(COC(=O)CCC(=O)O)C(=O)N(c2ccccc2)N(c2ccccc2)C1=O`, the Potency result in assay [1], in [2], in [3], in assay [4], in assay [5] and in [6] was “inactive” throughout. Moreover, the Potency result in assay [7], in assay [8], in [9], in assay [11], in assay [12] and in assay [13] was “inactive” in each case. Further, the Potency entry in assay [14] is “inactive”.

Consider `O=C1O[C@H]([C@@H](O)CO)C(O)=C1O`, for which the Potency result in assay [1], in [2], in assay [3], in assay [4], in assay [5] and in assay [6] was “inactive” throughout. For the same molecule, the Potency entry in [7], in assay [8], in [9], in [11] and in assay [12] was “inactive” in each case. Also, in assay [10], the Potency entry is “inactive and 12.3 µM (active)”.

Regarding `CN1CCc2cccc3c2[C@H]1Cc1ccc(O)c(O)c1-3`, the Potency in [1] is 49.5 µM (active) and 16.3 µM (active) and 26.6 µM (active); in [2] it was 49.5 µM (active) and 11.5 µM (active); in [6], 69.3 µM (active); in assay [7] it was 27.6 µM (active) and 20.4 µM (active) and inactive; in assay [11] it was 18.3 µM (active); in assay [12], 69.3 µM (active). Moreover, the Potency result in [3], in [4], in [5], in assay [8] and in assay [9] was “inactive” in each case.

As to `Nc1ccc(S(N)(=O)=O)cc1`, the Potency entry in [1], in assay [2], in assay [3], in assay [4], in [5] and in assay [6] was “inactive” in each case. The Potency result in assay [8], in assay [9], in assay [11] and in [12] was “inactive” each time.

Take `CCCCCCc1ccc(O)cc1O`: the Potency in assay [1] is 38.9 µM (active) and inactive; in [2] it was 49 µM (active); in [6] it was 61.3 µM (active) and inactive; in assay [8], 43.8 µM (active) and inactive; in [11] it was 49.1 µM (active) and 54.9 µM (active). For the same molecule, the Potency result in [3], in assay [4], in [5], in [7], in assay [12] and in [13] was “inactive” each time. For the same molecule, the Potency result in [14] was “inactive”.

As to `Cc1ncc([N+](=O)[O-])n1C`, the Potency entry in [1], in assay [2], in assay [3], in assay [4], in assay [5] and in assay [6] was “inactive” in each case. In addition, the Potency result in assay [8], in assay [9], in assay [11] and in assay [12] was “inactive” each time.

Consider `COc1ccc(CN(CCN(C)C)c2ccccn2)cc1`, for which the Potency result in assay [1], in assay [2], in assay [3], in [4], in assay [5] and in [6] was “inactive” each time. In addition, the Potency result in assay [7], in assay [8], in assay [12], in assay [13], in assay [14] and in assay [16] was “inactive” in each case. Further, the Potency in [11] was 40.2 µM (active) and inactive. For the same molecule, in assay [15], the result was inactive.

In the case of `CCCCC(CC)C(=O)O` (stereo not given), the Potency result in assay [1], in assay [2], in [3], in assay [4], in [5] and in [6] was “inactive” throughout. The Potency entry in assay [7], in assay [8], in assay [9], in assay [11] and in assay [12] was “inactive” in each case.
